Data as given in PubChem BioAssay (Tox21).
Results filed as inconclusive are left out. Where a call stands in place of a potency, no number is given. Activity calls are given as the source filed them. The call rests on the fitted dose curve; in most records, active means well fitted cell-killing curve with a large enough effect in the repeat runs; inconclusive means weak or mixed curves, or effect the other way; inactive means flat fitted curve, though single readings scatter.

Experiment: cAMP Responsive Elements (CRE) small molecule agonists, cell-based qHTS assay: qHTS cell viability counter screen (AID 2060914); further: nearly all actives have a fitted effect of over 50% in size
Details: CRE-bla HEK293T viability, CellTiter-Glo luminescence, 5 h; series mostly up to 92.4 µM
Method in brief: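 CRE-bla HEK293T cells in 10% dialyzed FBS medium were exposed to compounds for 3 h at 37C after 18 h plating. CellTiter-Glo was then added in the same wells, and luminescence was read after 30 min at room temperature.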

| Compound | Potency |
| --- | --- |
| N#C[C@@H]1C[C@@H]2C[C@@H]2N1C(=O)[C@@H](N)C12CC3CC(CC(O)(C3)C1)C2 | inactive |
| Cn1cnc2c(F)c(Nc3ccc(Br)cc3Cl)c(C(=O)NOCCO)cc21 | inactive |
| NNC(=O)CP(=O)(c1ccccc1)c1ccccc1 | inactive |
| CC(O)CCCCn1c(=O)c2c(ncn2C)n(C)c1=O (centres undefined) | inactive |
| C/C(=N\O)c1ccc(OCC(=O)N2CCCCC2)cc1 | inactive |
| COC(=O)c1cccnc1 | inactive |
| CC/C=C\CCOC(=O)CC | inactive |
| CCOC(=O)Cn1cccc1-c1nc(-c2ccc(OC)cc2)c(-c2ccc(OC)cc2)s1 | inactive |
| CCCCCCCCSCc1cc(C)c(O)c(CSCCCCCCCC)c1 | inactive |
| CC(=O)N[C@@H](CCC(=O)O)C(=O)O | inactive |
| O=S(=O)(O)c1ccc(Cl)cc1 | inactive |
| CC(C)Oc1ccc2c(=O)c(-c3ccccc3)coc2c1 | inactive |
| CC(C)OC(=O)COc1ccc(Cl)cc1Cl | inactive |
| C=C(C)C(=O)OCCC[Si](OC)(OC)OC | inactive |
| C1CNCCN1 | inactive |
| C=C1CC[C@H]2C[C@@H]1C2(C)C | inactive |
| CCC(C=O)CC | inactive |
| CCCCCCCCCCCCCCCCN | inactive |
| Oc1ccc(-c2ccccc2)c(Cl)c1 | inactive |
| CC(=O)OC1CCC(C(C)(C)C)CC1 (centres undefined) | inactive |
| CC(C)(C)NCCNC(C)(C)C | inactive |
| C=C[C@](C)(O)CC[C@@H]1[C@@]2(C)CCCC(C)(C)[C@@H]2CC[C@@]1(C)O | inactive |
| CCCCCCCCCCCCCCCC(=O)OC[C@H](O)[C@H]1OC(=O)C(O)=C1O | inactive |
| CC1=CC[C@H](CC=O)C1(C)C | inactive |
